Test results reported in PubChem BioAssay (NCI).
This is part of a sample that, as a whole, favours compounds with a hit. Of some 83,000 tested, about 20% had one in any assay.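 Single-dose data. Exposure time 48 hours. Values below 10 considered active.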 Active and inactive are the calls of the source.

Tests used:
Assay in all cases: NCI-60 one-dose screen, 48 h (100 = growth as untreated, 0 = no growth, -100 = all killed)
Details in all cases: 10 µM
SK-MEL-2 melanoma = test system: SK-MEL-2 melanoma
EKVX NSCLC = test system: EKVX NSCLC
UO-31 renal = test system: UO-31 renal
TK-10 renal = test system: TK-10 renal
ACHN renal = test system: ACHN renal
CAKI-1 renal = test system: CAKI-1 renal
A498 renal = test system: A498 renal
CCRF-CEM leukemia = test system: CCRF-CEM leukemia
MOLT-4 leukemia = test system: MOLT-4 leukemia
SR leukemia = test system: SR leukemia
RPMI-8226 leukemia = test system: RPMI-8226 leukemia
OVCAR-8 ovarian = test system: OVCAR-8 ovarian
OVCAR-5 ovarian = test system: OVCAR-5 ovarian
OVCAR-4 ovarian = test system: OVCAR-4 ovarian
SK-OV-3 ovarian = test system: SK-OV-3 ovarian
IGROV1 ovarian = test system: IGROV1 ovarian
OVCAR-3 ovarian = test system: OVCAR-3 ovarian
NCI/ADR-RES ovarian = test system: NCI/ADR-RES ovarian
HS 578T breast = test system: HS 578T breast

Measured: growth

CCc1c(C)[nH]c(=O)c(C(N)=O)c1C#N
inactive: SK-MEL-2 melanoma 96.3% | EKVX NSCLC 103% | UO-31 renal 93.5% | TK-10 renal 91.9% | ACHN renal 102% | CAKI-1 renal 96.3% | A498 renal 105% | CCRF-CEM leukemia 99% | MOLT-4 leukemia 107% | SR leukemia 91.7% | RPMI-8226 leukemia 105% | OVCAR-8 ovarian 104% | OVCAR-5 ovarian 109% | OVCAR-4 ovarian 115% | SK-OV-3 ovarian 100% | IGROV1 ovarian 107% | OVCAR-3 ovarian 116% | NCI/ADR-RES ovarian 119%

CCC1(C)OC(=O)NC1=O (centres undefined)
inactive: SK-MEL-2 melanoma 106% | EKVX NSCLC 101% | UO-31 renal 88.6% | TK-10 renal 99.3% | ACHN renal 102% | CAKI-1 renal 97.8% | A498 renal 125% | CCRF-CEM leukemia 83.1% | MOLT-4 leukemia 112% | SR leukemia 115% | RPMI-8226 leukemia 96.6% | OVCAR-8 ovarian 105% | OVCAR-5 ovarian 97.1% | OVCAR-4 ovarian 112% | SK-OV-3 ovarian 84% | OVCAR-3 ovarian 112% | NCI/ADR-RES ovarian 95.9%

CNC(=O)c1cc(Oc2ccc(NC(=O)Nc3ccc(Cl)c(OC(C)C)c3)c(F)c2)ccn1
inactive: SK-MEL-2 melanoma 50.2% | EKVX NSCLC 34.8% | UO-31 renal 45.2% | TK-10 renal 66.7% | ACHN renal 41.9% | CAKI-1 renal 64.1% | A498 renal 48.7% | CCRF-CEM leukemia 46.8% | MOLT-4 leukemia 30.9% | SR leukemia 40.8% | RPMI-8226 leukemia 26.8% | OVCAR-8 ovarian 53.9% | OVCAR-5 ovarian 85.3% | SK-OV-3 ovarian 82.8% | IGROV1 ovarian 60.8% | OVCAR-3 ovarian 58.3% | HS 578T breast 64.6% | NCI/ADR-RES ovarian 56%

O=C1CC[C@@H](C(=O)N[C@H]2CSSC[C@@H](C(=O)N/C=C/c3ccc(O)cc3)NC(=O)[C@H](Cc3ccccc3)NC(=O)[C@@H]3CCCN3C(=O)[C@@H]3CCCN3C2=O)N1
inactive: SK-MEL-2 melanoma 93.5% | EKVX NSCLC 95% | UO-31 renal 101% | TK-10 renal 94.8% | ACHN renal 100% | CAKI-1 renal 96.5% | A498 renal 108% | CCRF-CEM leukemia 68% | MOLT-4 leukemia 88.9% | SR leukemia 99.1% | RPMI-8226 leukemia 96.1% | OVCAR-8 ovarian 100% | OVCAR-5 ovarian 102% | OVCAR-4 ovarian 112% | SK-OV-3 ovarian 93.2% | OVCAR-3 ovarian 106% | HS 578T breast 94.4% | NCI/ADR-RES ovarian 97.8%

C=C1C(=O)O[C@H]2[C@H]1CC/C(COC(=O)OCCCCCOC(=O)OC/C1=C/CC[C@@]3(C)O[C@H]3[C@H]3OC(=O)C(=C)[C@@H]3CC1)=C\CC[C@@]1(C)O[C@@H]21
active: SK-MEL-2 melanoma -30% | EKVX NSCLC -4.3% | UO-31 renal -54.9% | TK-10 renal -87.6% | ACHN renal -65.7% | CAKI-1 renal -68.5% | A498 renal -34.2% | CCRF-CEM leukemia 1.79% | MOLT-4 leukemia -7.49% | SR leukemia -20.1% | RPMI-8226 leukemia -3.28% | OVCAR-8 ovarian -4.61% | OVCAR-5 ovarian -36.2% | OVCAR-4 ovarian -43% | OVCAR-3 ovarian -97.5%
inactive: SK-OV-3 ovarian 54.6% | HS 578T breast 33.8% | NCI/ADR-RES ovarian 42.5%

COC(=O)c1cnc2c(c1)Oc1ccc(Cl)cc1-c1cc(C)nn1-2
active: OVCAR-4 ovarian -13.1%
inactive: SK-MEL-2 melanoma 98.3% | EKVX NSCLC 71.2% | UO-31 renal 82.8% | TK-10 renal 95.4% | ACHN renal 42.4% | CAKI-1 renal 57.8% | A498 renal 99.2% | CCRF-CEM leukemia 121% | MOLT-4 leukemia 102% | SR leukemia 89.3% | RPMI-8226 leukemia 95.6% | OVCAR-8 ovarian 96% | OVCAR-5 ovarian 89% | SK-OV-3 ovarian 76.6% | OVCAR-3 ovarian 44.5% | HS 578T breast 56% | NCI/ADR-RES ovarian 70.3%

CCc1c(C(=O)NCc2c(O)ccc3cccc(O)c23)[nH]c(C)c1C(C)=O
inactive: SK-MEL-2 melanoma 32.7% | EKVX NSCLC 27.6% | UO-31 renal 12.5% | TK-10 renal 46.8% | ACHN renal 11.6% | CAKI-1 renal 34.2% | A498 renal 49.3% | CCRF-CEM leukemia 16.6% | MOLT-4 leukemia 19.6% | SR leukemia 30.5% | RPMI-8226 leukemia 15.3% | OVCAR-8 ovarian 38.4% | OVCAR-5 ovarian 90.4% | OVCAR-4 ovarian 27.6% | SK-OV-3 ovarian 62.2% | OVCAR-3 ovarian 12.6% | HS 578T breast 35% | NCI/ADR-RES ovarian 29.2%

CC(=O)Nc1ccc(Sc2ccc(NC(C)=O)cc2)cc1
inactive: SK-MEL-2 melanoma 98.9% | EKVX NSCLC 96.3% | UO-31 renal 81% | TK-10 renal 92.2% | ACHN renal 95.9% | CAKI-1 renal 95.3% | A498 renal 106% | CCRF-CEM leukemia 89.8% | MOLT-4 leukemia 71.6% | SR leukemia 92.9% | RPMI-8226 leukemia 99% | OVCAR-8 ovarian 94.7% | OVCAR-5 ovarian 95.8% | OVCAR-4 ovarian 102% | SK-OV-3 ovarian 82% | OVCAR-3 ovarian 102% | NCI/ADR-RES ovarian 95.7%

CCN(CCCNC(=O)Cc1cc(=O)oc2cc(N(C)C)ccc12)CCNc1ccnc2cc(Cl)ccc12
active: SR leukemia 1.46%
inactive: SK-MEL-2 melanoma 117% | EKVX NSCLC 99.8% | UO-31 renal 84.7% | TK-10 renal 87.4% | ACHN renal 78.6% | CAKI-1 renal 106% | A498 renal 81.5% | CCRF-CEM leukemia 53.9% | MOLT-4 leukemia 44.4% | RPMI-8226 leukemia 54.7% | OVCAR-8 ovarian 83.9% | OVCAR-5 ovarian 109% | SK-OV-3 ovarian 116% | OVCAR-3 ovarian 106% | HS 578T breast 98.3% | NCI/ADR-RES ovarian 109%

NC(=O)c1ccc(Br)o1
inactive: SK-MEL-2 melanoma 100% | EKVX NSCLC 104% | UO-31 renal 93.2% | TK-10 renal 90.8% | ACHN renal 103% | CAKI-1 renal 102% | A498 renal 108% | CCRF-CEM leukemia 119% | MOLT-4 leukemia 109% | SR leukemia 97.4% | RPMI-8226 leukemia 112% | OVCAR-8 ovarian 108% | OVCAR-5 ovarian 105% | SK-OV-3 ovarian 104% | IGROV1 ovarian 107% | OVCAR-3 ovarian 107% | HS 578T breast 109% | NCI/ADR-RES ovarian 96.8%

CNC(=O)c1cc(Oc2ccc(NC(=O)Nc3ccc(Cl)c(C(C)(C)C)c3)c(F)c2)ccn1
inactive: SK-MEL-2 melanoma 44.2% | EKVX NSCLC 29.9% | UO-31 renal 41.6% | TK-10 renal 54.8% | ACHN renal 31.5% | CAKI-1 renal 54.4% | A498 renal 53.4% | CCRF-CEM leukemia 40.6% | MOLT-4 leukemia 36.6% | SR leukemia 43.4% | RPMI-8226 leukemia 34.2% | OVCAR-8 ovarian 44.9% | OVCAR-5 ovarian 82.6% | OVCAR-4 ovarian 33.1% | SK-OV-3 ovarian 66.6% | OVCAR-3 ovarian 40.5% | HS 578T breast 64% | NCI/ADR-RES ovarian 40.2%

CCCCN(CCCC)c1ccc(C(=NC(C)CCCN(CC)CC)c2ccc(N(C)C)cc2)cc1 (centres undefined)
active: SK-MEL-2 melanoma -78.9% | EKVX NSCLC -30.4% | UO-31 renal -87.8% | TK-10 renal -8.82% | ACHN renal -41.3% | CAKI-1 renal -5.33% | A498 renal -12.4% | CCRF-CEM leukemia 7.26% | MOLT-4 leukemia -6.33% | SR leukemia -26.2% | RPMI-8226 leukemia -43.6% | OVCAR-8 ovarian -49% | OVCAR-5 ovarian -6.48% | OVCAR-4 ovarian -13.5% | SK-OV-3 ovarian -70.9% | OVCAR-3 ovarian -47.7% | HS 578T breast -49.8% | NCI/ADR-RES ovarian -51%

O=C1CC[C@@H](C(=O)N[C@H]2CSSC[C@@H](C(=O)NCCc3ccccc3)NC(=O)[C@H](Cc3ccccc3)NC(=O)[C@@H]3CCCN3C(=O)[C@@H]3CCCN3C2=O)N1
inactive: SK-MEL-2 melanoma 94.2% | EKVX NSCLC 101% | UO-31 renal 99.1% | TK-10 renal 86.9% | ACHN renal 104% | CAKI-1 renal 97.3% | A498 renal 91.2% | CCRF-CEM leukemia 69.4% | MOLT-4 leukemia 85.8% | SR leukemia 94.5% | RPMI-8226 leukemia 108% | OVCAR-8 ovarian 104% | OVCAR-5 ovarian 90.4% | OVCAR-4 ovarian 105% | SK-OV-3 ovarian 97.5% | OVCAR-3 ovarian 104% | HS 578T breast 101% | NCI/ADR-RES ovarian 99.8%

C[C@H](NC(=O)[C@@H]1CSSC[C@@H](NC(=O)Cc2nc3ccccc3cc2O)C(=O)NCC(=O)N1C)c1ccccc1
inactive: SK-MEL-2 melanoma 82.3% | EKVX NSCLC 99.5% | UO-31 renal 92% | TK-10 renal 109% | ACHN renal 96.8% | CAKI-1 renal 99.7% | A498 renal 120% | CCRF-CEM leukemia 20.1% | RPMI-8226 leukemia 87.2% | OVCAR-8 ovarian 95.2% | OVCAR-5 ovarian 104% | OVCAR-4 ovarian 63.6% | SK-OV-3 ovarian 88.4% | OVCAR-3 ovarian 99% | HS 578T breast 94.2% | NCI/ADR-RES ovarian 101%
active: MOLT-4 leukemia -17.2% | SR leukemia -3.15%

CCC(CCNc1cc(OC)cc2cccnc12)CN1C(=O)c2ccccc2C1=O (centres undefined)
inactive: SK-MEL-2 melanoma 108% | EKVX NSCLC 95.5% | UO-31 renal 94.7% | TK-10 renal 119% | ACHN renal 102% | CAKI-1 renal 92.8% | A498 renal 117% | CCRF-CEM leukemia 99.3% | MOLT-4 leukemia 108% | SR leukemia 109% | RPMI-8226 leukemia 95.1% | OVCAR-8 ovarian 109% | OVCAR-5 ovarian 111% | SK-OV-3 ovarian 95.7% | IGROV1 ovarian 113% | OVCAR-3 ovarian 106% | HS 578T breast 177% | NCI/ADR-RES ovarian 89.9%

Nc1ccn([C@@H]2O[C@H](COP(=O)(O)O[C@@H]3C[C@H](n4cc(F)c(=O)[nH]c4=O)O[C@@H]3COP(=O)(O)O[C@@H]3C[C@H](n4cc(F)c(=O)[nH]c4=O)O[C@@H]3COP(=O)(O)O[C@@H]3C[C@H](n4cc(F)c(=O)[nH]c4=O)O[C@@H]3COP(=O)(O)O[C@@H]3C[C@H](n4cc(F)c(=O)[nH]c4=O)O[C@@H]3COP(=O)(O)O[C@@H]3C[C@H](n4cc(F)c(=O)[nH]c4=O)O[C@@H]3COP(=O)(O)O[C@@H]3C[C@H](n4cc(F)c(=O)[nH]c4=O)O[C@@H]3COP(=O)(O)O[C@@H]3C[C@H](n4cc(F)c(=O)[nH]c4=O)O[C@@H]3COP(=O)(O)O[C@@H]3C[C@H](n4cc(F)c(=O)[nH]c4=O)O[C@@H]3COP(=O)(O)O[C@@H]3C[C@H](n4cc(F)c(=O)[nH]c4=O)O[C@@H]3COP(=O)(O)O[C@@H]3C[C@H](n4cc(F)c(=O)[nH]c4=O)O[C@@H]3COP(=O)(O)OCCOCCOCCOCCOCCOCCO)[C@H](O)C2O)c(=O)n1 (some centres undefined)
inactive: SK-MEL-2 melanoma 60.2% | EKVX NSCLC 52% | UO-31 renal 13.5% | TK-10 renal 56.3% | ACHN renal 11.7% | CAKI-1 renal 26.7% | A498 renal 46.5% | CCRF-CEM leukemia 21.4% | MOLT-4 leukemia 26.8% | SR leukemia 44.3% | RPMI-8226 leukemia 50.1% | OVCAR-8 ovarian 40.7% | OVCAR-5 ovarian 89.9% | OVCAR-4 ovarian 84% | SK-OV-3 ovarian 32% | OVCAR-3 ovarian 64.5% | NCI/ADR-RES ovarian 39.5%
